For 15 sequences, binding signal results are on record in paper PMC3218832.

Common to all, as to assay: protein binding microarray; high values mean tight binding
What all share (settings): dsDNA, one strand shown

Test [1] has as its target RELARELA (p65 homodimer) (Homo sapiens, UniProt Q04206 1-307).
The target in test [2] is p50p50 homodimer (Homo sapiens, UniProt P19838 7-356).
The target of test [3] is T1, p52p52 homodimer (Homo sapiens, UniProt Q00653 4-332).
T1 sequence: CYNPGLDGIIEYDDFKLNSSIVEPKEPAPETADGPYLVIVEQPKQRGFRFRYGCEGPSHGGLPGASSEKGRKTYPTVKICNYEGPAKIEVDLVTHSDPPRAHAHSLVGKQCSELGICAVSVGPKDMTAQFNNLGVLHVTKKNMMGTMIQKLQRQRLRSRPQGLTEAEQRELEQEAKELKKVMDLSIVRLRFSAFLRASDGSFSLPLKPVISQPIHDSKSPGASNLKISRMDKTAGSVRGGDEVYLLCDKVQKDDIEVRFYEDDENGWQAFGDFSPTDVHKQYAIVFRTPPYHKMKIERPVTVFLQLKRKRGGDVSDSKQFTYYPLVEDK

Test [4] concerns the target RELA (p65) subunit of heterodimer;p50 subunit (Homo sapiens;Homo sapiens, UniProt Q04206;P19838 1-307;7-356).
For test [5], the target named is RELA (p65) subunit of heterodimer;p52 subunit (Homo sapiens;Homo sapiens, UniProt Q04206;Q00653 1-307;4-332).
Test [6] deals with RELB subunit;p50 subunit (Homo sapiens;Homo sapiens, UniProt Q01201;P19838 120-401;7-356).
In test [7] the target is T2, RELB subunit;p52 subunit (Homo sapiens;Homo sapiens, UniProt Q01201;Q00653 120-401;4-332).
T2 sequence 1: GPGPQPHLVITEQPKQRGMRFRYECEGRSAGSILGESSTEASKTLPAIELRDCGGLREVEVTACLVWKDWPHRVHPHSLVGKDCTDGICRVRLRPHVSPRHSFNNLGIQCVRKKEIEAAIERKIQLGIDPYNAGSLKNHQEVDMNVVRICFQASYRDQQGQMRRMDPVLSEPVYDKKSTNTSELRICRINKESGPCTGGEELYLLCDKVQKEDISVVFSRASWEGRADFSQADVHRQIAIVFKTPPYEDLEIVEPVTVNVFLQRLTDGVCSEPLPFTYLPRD
T2 sequence 2: T1 sequence

Test [8] has as its target C-Rel subunit;p50 subunit (Homo sapiens;Homo sapiens, UniProt Q04864;P19838 1-285;7-356).
The target of test [9] is T3, C-Rel subunit;p52 subunit (Homo sapiens;Homo sapiens, UniProt Q04864;Q00653 1-285;4-332).
T3 sequence 1: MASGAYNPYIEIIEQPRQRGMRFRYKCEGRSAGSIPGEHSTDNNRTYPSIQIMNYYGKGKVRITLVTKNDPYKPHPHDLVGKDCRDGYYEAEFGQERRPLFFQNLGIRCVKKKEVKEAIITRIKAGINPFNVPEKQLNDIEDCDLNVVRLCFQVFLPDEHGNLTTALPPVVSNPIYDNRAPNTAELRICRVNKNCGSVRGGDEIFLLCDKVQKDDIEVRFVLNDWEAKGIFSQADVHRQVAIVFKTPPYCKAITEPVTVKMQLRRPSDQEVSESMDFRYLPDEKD
T3 sequence 2: T1 sequence

Chain of p50p50 homodimer (P19838 7-356): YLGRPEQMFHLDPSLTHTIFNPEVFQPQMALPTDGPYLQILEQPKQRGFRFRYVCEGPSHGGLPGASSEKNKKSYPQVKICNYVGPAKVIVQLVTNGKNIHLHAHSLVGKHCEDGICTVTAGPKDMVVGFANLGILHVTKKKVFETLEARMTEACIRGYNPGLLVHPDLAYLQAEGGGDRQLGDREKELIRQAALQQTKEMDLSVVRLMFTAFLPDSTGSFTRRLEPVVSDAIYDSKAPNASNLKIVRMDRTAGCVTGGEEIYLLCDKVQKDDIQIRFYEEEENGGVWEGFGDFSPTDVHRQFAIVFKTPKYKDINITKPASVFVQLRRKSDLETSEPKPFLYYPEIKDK
Chain of RELARELA (p65 homodimer) (Q04206 1-307): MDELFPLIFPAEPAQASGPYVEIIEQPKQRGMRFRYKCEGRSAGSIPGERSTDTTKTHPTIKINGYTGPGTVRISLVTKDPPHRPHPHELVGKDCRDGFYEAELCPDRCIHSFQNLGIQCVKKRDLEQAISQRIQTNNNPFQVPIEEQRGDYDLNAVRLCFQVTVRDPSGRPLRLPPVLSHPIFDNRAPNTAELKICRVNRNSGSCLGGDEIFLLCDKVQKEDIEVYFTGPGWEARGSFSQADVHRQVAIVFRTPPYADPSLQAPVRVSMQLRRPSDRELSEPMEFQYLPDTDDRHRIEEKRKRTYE
Chain of RELA (p65) subunit of heterodimer;p50 subunit (Q04206 1-307, chain 1 of 2): as the sequence (Q04206 1-307) above
Chain of RELA (p65) subunit of heterodimer;p50 subunit (P19838 7-356, chain 2 of 2): as the sequence (P19838 7-356) above

GAGGGTTCCCT: the binding signal in test [1] is -0.44 z-score; in test [2] it was -0.133 z-score; in test [3], -0.121 z-score; in test [4] it was -0.238 z-score; in test [5] it was -0.0267 z-score; in [6], -0.011 z-score. In addition, the binding signal in test [7] is 0.0453 z-score; in test [8], -0.173 z-score; in test [9], -0.0776 z-score.

For AGGTTGCTCCC, the binding signal in test [1] is -0.396 z-score; in test [2], -0.987 z-score; in test [3], -0.528 z-score; in [4], -0.584 z-score; in test [5], -0.648 z-score; in test [6] it was -0.569 z-score. The figures for the binding signal in [7], in [8] and in test [9] were -0.67 z-score, -0.696 z-score and -0.587 z-score, respectively.

Regarding CAGTACGCCCT, the binding signal in test [1] is -0.311 z-score; in [2] it was -1.79 z-score; in test [3], -0.678 z-score; in test [4], -0.914 z-score; in test [5], -0.662 z-score; in test [6], -0.89 z-score. The results for the binding signal in test [7], in test [8] and in [9] were -0.84 z-score, -1.25 z-score and -0.761 z-score, respectively.

For the sequence AAGGTCCCCCC, the binding signal in test [1] was -0.0871 z-score; in test [2] it was 1.12 z-score; in test [3] it was 0.844 z-score; in [4], 1.52 z-score; in [5], 1.1 z-score; in test [6] it was 1.51 z-score. Besides, the results for the binding signal in [7], in test [8] and in test [9] were 1.74 z-score, 1.34 z-score and 0.964 z-score, respectively.

Take CGAATCGCCCT: the binding signal in test [1] was -0.52 z-score; in test [2] it was -1.41 z-score; in test [3], -0.603 z-score; in test [4], -0.694 z-score; in test [5] it was -0.649 z-score; in [6], -0.752 z-score. The binding signal in test [7] is -0.785 z-score; in test [8], -0.785 z-score; in test [9], -0.657 z-score.

For AAATGCCCCCC, the binding signal in test [1] was 0.508 z-score; in test [2] it was 1.24 z-score; in test [3], 0.957 z-score; in [4], 1.43 z-score; in test [5], 1.32 z-score; in test [6] it was 1.4 z-score. Further, the binding signal in test [7] amounted to 1.57 z-score; in test [8] it was 1.28 z-score; in test [9], 0.954 z-score.

For GGGGTGATCCC, the binding signal in test [1] was determined as 0.248 z-score; in test [2], 0.402 z-score; in [3], 1.59 z-score; in test [4], 0.62 z-score; in [5] it was 1.16 z-score; in test [6], 0.387 z-score. Further, the results for the binding signal in [7], in [8] and in [9] were 0.685 z-score, 0.527 z-score and 0.91 z-score, respectively.

As to AAAGAATTCCC, the binding signal was 2.27 z-score in test [1]; 1.08 z-score in test [2]; 1.36 z-score in test [3]; 1.57 z-score in [4]; 1.25 z-score in [5]; 1.07 z-score in [6]. The binding signal in test [7] amounted to 0.975 z-score; in test [8], 1.54 z-score; in [9], 1.12 z-score.

On to CGATGCTCCCC, for which the binding signal in test [1] is 0.0266 z-score; in test [2], -0.0437 z-score; in test [3] it was -0.125 z-score; in test [4], -0.0461 z-score; in [5] it was -0.196 z-score; in test [6], 0.111 z-score. For the same sequence, the binding signal in test [7] is 0.0431 z-score; in test [8], 0.0174 z-score; in test [9] it was -0.273 z-score.

For the sequence AAATTTGCCCT, the binding signal was 0.9 z-score in test [1]; -0.198 z-score in [2]; -0.202 z-score in test [3]; 0.0394 z-score in test [4]; -0.125 z-score in [5]; -0.452 z-score in test [6]. Moreover, the binding signal was -0.337 z-score in [7], 0.26 z-score in [8] and 0.00992 z-score in [9].

For AAAGTCTCCCC, the binding signal was 0.367 z-score in [1]; 0.818 z-score in test [2]; 0.559 z-score in test [3]; 0.733 z-score in [4]; 0.654 z-score in test [5]; 0.78 z-score in test [6]. Also, the binding signal in [7] was found to be 0.879 z-score; in test [8] it was 0.882 z-score; in [9], 0.388 z-score.

With GAATTAGTCCT, the binding signal in test [1] was 0.155 z-score; in test [2], -1.6 z-score; in [3], -0.565 z-score; in test [4] it was -0.821 z-score; in test [5], -0.862 z-score; in test [6] it was -0.954 z-score. The binding signal in [7] is -0.767 z-score; in [8], -0.711 z-score; in [9], -0.848 z-score.

Turning to CGGGTCCTCCC, the binding signal is -0.107 z-score in [1]; -0.467 z-score in test [2]; -0.154 z-score in [3]; -0.451 z-score in test [4]; -0.038 z-score in [5]; -0.526 z-score in [6]. Further, the results for the binding signal in test [7], in test [8] and in test [9] were -0.335 z-score, -0.324 z-score and 0.0736 z-score, respectively.

With GGGTGGGCCCT, the binding signal in test [1] is 0.392 z-score; in [2] it was -0.139 z-score; in test [3], -0.133 z-score; in [4], -0.0704 z-score; in test [5] it was -0.184 z-score; in test [6] it was -0.392 z-score. Besides, the binding signal is -0.318 z-score in test [7], -0.304 z-score in [8] and 0.357 z-score in [9].

On to AGATAGTTCCC, for which the binding signal in [1] was 0.521 z-score; in test [2], -0.317 z-score; in test [3] it was -0.177 z-score; in [4], -0.261 z-score; in [5], -0.107 z-score; in [6], -0.129 z-score. The values for the binding signal in test [7], in test [8] and in [9] were -0.286 z-score, -0.0396 z-score and -0.0868 z-score, respectively.
